Assay [1] can be described thus: NCI Yeast Anticancer Drug Screen. Data for the rad50 strain (AID 155).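 Further: 0% = growth of vehicle-only cultures of the same strain.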 The settings on record: S. cerevisiae rad50 strain growth inhibition, active compounds read high. The essentials:
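Yeast carrying a defined DNA repair defect were exposed to test compounds, and growth was compared with vehicle-treated controls to give percent inhibition.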

The nature of assay [2]: NCI Yeast Anticancer Drug Screen. Data for the mec2-1 strain (AID 157). The settings on record: S. cerevisiae mec2-1 strain, active compounds read high. In outline: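 Strain: mec2-1 (DNA repair/cell cycle alteration). Compound exposure, then growth measured; inhibition expressed relative to vehicle.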
Assay [3] in a line: NCI Yeast Anticancer Drug Screen. Data for the sgs1 mgt1 strain (AID 161).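 Further: 0% = growth of cultures given vehicle only.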 The settings on record: S. cerevisiae sgs1 mgt1 strain, active compounds read high. The essentials: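 Mutant yeast exposed to compound; growth scored against vehicle-only wells.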
Assay [4] in a line: NCI Yeast Anticancer Drug Screen. Data for the cln2 rad14 strain (AID 165).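 Further: 0% = growth equal to vehicle treated cultures.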 The settings on record: S. cerevisiae cln2 rad14 strain, active compounds read high. In outline:
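Compounds are applied to the cln2 rad14 yeast strain, and growth is then compared with that of vehicle-treated cultures to give inhibition.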

Assay [5] can be described thus: NCI Yeast Anticancer Drug Screen. Data for the bub3 strain (AID 167). The settings on record: S. cerevisiae bub3 mutant strain, active compounds read high. In outline: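 Compounds were applied to a genetically altered yeast strain carrying a cell-cycle control defect. Growth inhibition was scored against vehicle-treated controls.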
Assay [6] can be described thus: NCI Yeast Anticancer Drug Screen. Data for the mlh1 rad18 strain (AID 175). The conditions noted are these: S. cerevisiae mlh1 rad18 strain growth inhibition, active compounds read high. The essentials: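 Read-out is yeast growth inhibition, calculated against vehicle-only controls. The compound was applied to a strain engineered with DNA damage repair alterations.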
Setting [7] is: at 5.0 µM (retest, dose inferred, filed as 0.5).
Where [8] appears, read: at 50.0 µM (retest, dose inferred, filed as 5.0).

The panel holds about 79,000 compounds, 15% with a hit somewhere; the sample as a whole holds those more often. A number with no mark means an inactive call. The source made the active and inactive calls. No stated cut-off is given here; in the data, active means growth inhibition above about 70%; inactive means the rest.

For `O=C(C=P(c1ccccc1)(c1ccccc1)c1ccccc1)c1ccccc1-c1ccccc1C(=O)C=P(c1ccccc1)(c1ccccc1)c1ccccc1`, the growth inhibition was 98% (active) in assay [1] (setting [7]); 92% (active) in assay [1] (setting [8]); 87.9% (active) in assay [1] (at 50.0 µM); 99% (active) in assay [2] (setting [7]); 92% (active) in assay [2] (setting [8]); 90.8% (active) in assay [2] (at 50.0 µM). Besides, the growth inhibition in assay [3] (setting [7]) was 99% (active); in assay [3] (setting [8]) it was 87% (active); in assay [3] (at 50.0 µM), 90.5% (active); in assay [4] (setting [7]), 97% (active); in assay [4] (setting [8]), 93% (active); in assay [4] (at 50.0 µM), 88.5% (active). In addition, the growth inhibition in assay [5] (setting [7]) was 99% (active); in assay [5] (setting [8]), 93% (active); in assay [5] (at 50.0 µM), 88.2% (active); in assay [6] (setting [7]) it was 95% (active); in assay [6] (setting [8]), 88% (active); in assay [6] (at 50.0 µM), 90.4% (active).
As for `CN=C1NS(=O)(=O)c2ccccc21`, the growth inhibition in assay [1] (setting [7]) was 2%; in assay [1] (setting [8]) it was 0%; in assay [1] (at 50.0 µM), 15.8%; in assay [2] (setting [7]) it was 8%; in assay [2] (setting [8]), 1%; in assay [2] (at 50.0 µM), -6.15%. Moreover, the growth inhibition was 4% in assay [3] (setting [7]); -1% in assay [3] (setting [8]); 3.4% in assay [3] (at 50.0 µM); 0% in assay [4] (setting [7]); 2% in assay [4] (setting [8]); 19.1% in assay [4] (at 50.0 µM). Also, the growth inhibition in assay [5] (setting [7]) was 11%; in assay [5] (setting [8]) it was 39%; in assay [5] (at 50.0 µM) it was -0.85%; in assay [6] (setting [7]), 0%; in assay [6] (setting [8]), 8%; in assay [6] (at 50.0 µM), -2.4%.
In the case of `CC(C)C1=CC(=O)C2=C(CCC3C(C)(C(=O)O)CCC[C@]23C)C1=O` (stereo not given in full), the growth inhibition in assay [1] (setting [7]) is 7%; in assay [1] (setting [8]), 99% (active); in assay [1] (at 50.0 µM), 92.2% (active); in assay [2] (setting [7]) it was 28%; in assay [2] (setting [8]) it was 99% (active); in assay [2] (at 50.0 µM), 93% (active). The growth inhibition was 20% in assay [3] (setting [7]); 99% (active) in assay [3] (setting [8]); 93.2% (active) in assay [3] (at 50.0 µM); 15% in assay [4] (setting [7]); 99% (active) in assay [4] (setting [8]); 90.7% (active) in assay [4] (at 50.0 µM). Further, the growth inhibition was 54% in assay [5] (setting [7]); 98% (active) in assay [5] (setting [8]); 92.3% (active) in assay [5] (at 50.0 µM); 21% in assay [6] (setting [7]); 99% (active) in assay [6] (setting [8]); 91.7% (active) in assay [6] (at 50.0 µM).
In the case of `Fc1ccc(NC(=S)SCc2ccccc2)cc1F`, the growth inhibition in assay [1] (setting [7]) was 4%; in assay [1] (setting [8]) it was 89% (active); in assay [1] (at 50.0 µM), 97.3% (active); in assay [2] (setting [7]), 2%; in assay [2] (setting [8]), 92% (active); in assay [2] (at 50.0 µM), 99% (active). Also, the growth inhibition in assay [3] (setting [7]) is 5%; in assay [3] (setting [8]), 94% (active); in assay [3] (at 50.0 µM), 99.2% (active); in assay [4] (setting [7]), -6%; in assay [4] (setting [8]), 81% (active); in assay [4] (at 50.0 µM) it was 92.5% (active). The growth inhibition in assay [5] (setting [7]) was 6%; in assay [5] (setting [8]), 95% (active); in assay [5] (at 50.0 µM), 89.8% (active); in assay [6] (setting [7]) it was 0%; in assay [6] (setting [8]) it was 97% (active); in assay [6] (at 50.0 µM), 99.2% (active).
Take `Cc1ccc(Cc2nc(=S)[nH][nH]2)cc1`: the growth inhibition in assay [1] (setting [7]) was 20%; in assay [1] (setting [8]) it was 19%; in assay [1] (at 50.0 µM), 1.6%; in assay [2] (setting [7]) it was -3%; in assay [2] (setting [8]), 6%; in assay [2] (at 50.0 µM), -38.5%. For the same compound, the growth inhibition in assay [3] (setting [7]) is -3%; in assay [3] (setting [8]), 9%; in assay [3] (at 50.0 µM), -2.75%; in assay [4] (setting [7]) it was 1%; in assay [4] (setting [8]), 1%; in assay [4] (at 50.0 µM), -9.2%. Moreover, the growth inhibition in assay [5] (setting [7]) was 8%; in assay [5] (setting [8]), 19%; in assay [5] (at 50.0 µM) it was -6.3%; in assay [6] (setting [7]), 14%; in assay [6] (setting [8]), 21%; in assay [6] (at 50.0 µM), -34.8%.
On to `COc1ccnc2c1C(=O)c1nc3ccccc3c3ccnc-2c13`, for which the growth inhibition was 14% in assay [1] (setting [7]); 89% (active) in assay [1] (setting [8]); 81.2% (active) in assay [1] (at 50.0 µM); -9% in assay [2] (setting [7]); 83% (active) in assay [2] (setting [8]); 79.8% (active) in assay [2] (at 50.0 µM). The growth inhibition is 9% in assay [3] (setting [7]); 83% (active) in assay [3] (setting [8]); 81.5% (active) in assay [3] (at 50.0 µM); 2% in assay [4] (setting [7]); 88% (active) in assay [4] (setting [8]); 80.8% (active) in assay [4] (at 50.0 µM). Also, the growth inhibition was -15% in assay [5] (setting [7]); 86% (active) in assay [5] (setting [8]); 81% (active) in assay [5] (at 50.0 µM); 23% in assay [6] (setting [7]); 92% (active) in assay [6] (setting [8]); -21.9% in assay [6] (at 50.0 µM).
`Oc1ccc(Cc2ccccc2)cc1Cl`: the growth inhibition in assay [1] (setting [7]) was -1%; in assay [1] (setting [8]) it was 74% (active); in assay [1] (at 50.0 µM), 47.5%; in assay [2] (setting [7]) it was -2%; in assay [2] (setting [8]) it was 72% (active); in assay [2] (at 50.0 µM), 41.7%. Besides, the growth inhibition in assay [3] (setting [7]) is -2%; in assay [3] (setting [8]) it was 78% (active); in assay [3] (at 50.0 µM) it was 42.8%; in assay [4] (setting [7]), -4%; in assay [4] (setting [8]), 47%; in assay [4] (at 50.0 µM) it was 95% (active). Further, the growth inhibition in assay [5] (setting [7]) was -6%; in assay [5] (setting [8]) it was 54%; in assay [5] (at 50.0 µM), 97.7% (active); in assay [6] (setting [7]) it was -1%; in assay [6] (setting [8]) it was 85% (active); in assay [6] (at 50.0 µM) it was 41.6%.
In the case of `CCOC(=O)C1=C(N)OC(c2ccccc2)=C(C#N)C1c1ccc(C)cc1` (stereo not given), the growth inhibition is 8% in assay [1] (setting [7]); 90% (active) in assay [1] (setting [8]); 96.1% (active) in assay [1] (at 50.0 µM); 4% in assay [2] (setting [7]); 91% (active) in assay [2] (setting [8]); 97% (active) in assay [2] (at 50.0 µM). Further, the growth inhibition is 11% in assay [3] (setting [7]); 92% (active) in assay [3] (setting [8]); 97.3% (active) in assay [3] (at 50.0 µM); 0% in assay [4] (setting [7]); 86% (active) in assay [4] (setting [8]); 96.6% (active) in assay [4] (at 50.0 µM). Besides, the growth inhibition in assay [5] (setting [7]) is -4%; in assay [5] (setting [8]), 87% (active); in assay [5] (at 50.0 µM) it was 96.3% (active); in assay [6] (setting [7]), 3%; in assay [6] (setting [8]), 90% (active); in assay [6] (at 50.0 µM), 96.5% (active).
For `C=C1C(O)C2(O)OCC34C(CC5C(C)=CC(=O)C(O)C5(C)C23)OC(=O)C(OC(=O)C/C=C(\C)CCCCC)C14` (stereo not given), the growth inhibition in assay [1] (setting [7]) is 76% (active); in assay [1] (setting [8]), 98% (active); in assay [1] (at 50.0 µM) it was 92.3% (active); in assay [2] (setting [7]), 52%; in assay [2] (setting [8]), 98% (active); in assay [2] (at 50.0 µM), 93.3% (active). Besides, the growth inhibition is 60% in assay [3] (setting [7]); 98% (active) in assay [3] (setting [8]); 93% (active) in assay [3] (at 50.0 µM); 88% (active) in assay [4] (setting [7]); 98% (active) in assay [4] (setting [8]); 91.7% (active) in assay [4] (at 50.0 µM). Besides, the growth inhibition was 75% (active) in assay [5] (setting [7]); 99% (active) in assay [5] (setting [8]); 91.2% (active) in assay [5] (at 50.0 µM); 89% (active) in assay [6] (setting [7]); 98% (active) in assay [6] (setting [8]); 92.2% (active) in assay [6] (at 50.0 µM).
`O=C1C=CC(=O)N1c1cccc([N+](=O)[O-])c1`: the growth inhibition in assay [1] (setting [7]) is 78% (active); in assay [1] (setting [8]), 99% (active); in assay [1] (at 50.0 µM), 99.6% (active); in assay [2] (setting [7]) it was 95% (active); in assay [2] (setting [8]), 100% (active); in assay [2] (at 50.0 µM), 99.7% (active). Also, the growth inhibition was 93% (active) in assay [3] (setting [7]); 99% (active) in assay [3] (setting [8]); 99.5% (active) in assay [3] (at 50.0 µM); 84% (active) in assay [4] (setting [7]); 99% (active) in assay [4] (setting [8]); 99.7% (active) in assay [4] (at 50.0 µM). The growth inhibition in assay [5] (setting [7]) was 99% (active); in assay [5] (setting [8]), 99% (active); in assay [5] (at 50.0 µM) it was 99.3% (active); in assay [6] (setting [7]), 91% (active); in assay [6] (setting [8]), 99% (active); in assay [6] (at 50.0 µM), 99.5% (active).
